95 compounds from ChEMBL document CHEMBL1201862, “PubChem BioAssay data set” (2004) can be followed below.

Values joined by “and” are separate entries in the source; they are usually repeats but may differ in a detail not shown here. Identical values can stand only once. Screen size: about 400,000 compounds; about 2,100 (0.53%) were called active. Not shown: some 14% with an inconclusive outcome. The rule behind the calls is not given here. What follows is part of a selection rich in actives, with near analogues and random picks from the rest.

The target of the assay is Ataxin-2 (Homo sapiens) (UniProt Q99700). The experiment in a line: qHTS for Inhibitors of ATXN expression. The assay is classed as functional.
Chain of Ataxin-2 (Homo sapiens) (Q99700 whole entry): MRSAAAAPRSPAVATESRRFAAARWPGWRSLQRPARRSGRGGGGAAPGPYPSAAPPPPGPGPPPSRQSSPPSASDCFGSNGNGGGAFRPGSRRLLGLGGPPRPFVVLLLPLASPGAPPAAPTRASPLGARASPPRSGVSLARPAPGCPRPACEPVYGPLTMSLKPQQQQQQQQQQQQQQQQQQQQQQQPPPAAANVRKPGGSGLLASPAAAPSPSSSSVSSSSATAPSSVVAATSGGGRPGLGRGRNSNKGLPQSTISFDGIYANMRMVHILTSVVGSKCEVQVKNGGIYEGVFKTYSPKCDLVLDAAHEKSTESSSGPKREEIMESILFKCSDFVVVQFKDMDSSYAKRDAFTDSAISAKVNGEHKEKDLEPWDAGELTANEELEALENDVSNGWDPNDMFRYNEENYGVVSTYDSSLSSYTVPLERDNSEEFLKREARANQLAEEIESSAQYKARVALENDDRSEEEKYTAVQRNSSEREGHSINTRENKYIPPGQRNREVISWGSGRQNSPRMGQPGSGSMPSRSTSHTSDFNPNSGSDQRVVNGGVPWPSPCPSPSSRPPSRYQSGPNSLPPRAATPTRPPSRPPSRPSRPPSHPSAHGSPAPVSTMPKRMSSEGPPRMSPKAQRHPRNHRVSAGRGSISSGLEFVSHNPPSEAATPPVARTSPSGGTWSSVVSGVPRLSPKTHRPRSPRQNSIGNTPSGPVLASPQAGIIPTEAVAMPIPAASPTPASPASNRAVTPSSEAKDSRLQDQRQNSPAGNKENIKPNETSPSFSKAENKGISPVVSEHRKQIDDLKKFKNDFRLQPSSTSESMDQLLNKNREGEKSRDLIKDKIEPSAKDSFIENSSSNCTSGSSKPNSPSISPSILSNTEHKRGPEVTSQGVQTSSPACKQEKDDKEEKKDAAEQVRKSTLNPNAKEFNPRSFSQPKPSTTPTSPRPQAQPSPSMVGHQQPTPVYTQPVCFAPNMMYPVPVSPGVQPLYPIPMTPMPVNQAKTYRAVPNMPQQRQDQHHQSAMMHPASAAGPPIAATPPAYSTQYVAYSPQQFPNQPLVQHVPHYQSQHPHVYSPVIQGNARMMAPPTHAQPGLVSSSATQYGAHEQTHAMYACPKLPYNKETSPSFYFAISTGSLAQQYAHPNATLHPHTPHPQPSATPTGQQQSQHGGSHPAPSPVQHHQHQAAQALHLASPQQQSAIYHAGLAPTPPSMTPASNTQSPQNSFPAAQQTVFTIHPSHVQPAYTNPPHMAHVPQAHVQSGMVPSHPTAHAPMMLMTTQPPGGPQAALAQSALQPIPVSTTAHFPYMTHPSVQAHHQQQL
In the case of `Cc1nn(Cc2ccccc2)c(C)c1/C=N/NC(=O)CNc1cccc(C(F)(F)F)c1`, the Potency entry is “inactive”.

Regarding `Cn1c(Cl)cnc1C(O)(c1ccccc1)c1ccccc1`, the Potency entry is “inactive”.

For the compound `CCOC(=O)c1cc(C(=O)OCC)c2ccccn2c1=O`, the Potency entry is “inactive”.

On to `Cc1cccc2nc(CSc3nc4nncc-4c(O)n3-c3cccc(Cl)c3)cc(=O)n12`, for which the Potency is 35.5 µM (active).

As for `COC(=O)c1[nH]c2ccc(Br)cc2c1NC(=O)C(C)N1CCN(C2CCCCC2)CC1` (stereo not given), the Potency was 39.8 µM (active).

On to `COc1ccc(C2CC(c3ccc(F)cc3)n3nc(NC(=O)c4ccco4)nc3N2)cc1` (stereo not given), for which the Potency entry is “inactive”.

Turning to `Cn1c(Cl)c(/C=N/OC(=O)C2CC2)c2ccccc21`, the Potency entry was “inactive”.

Take `S=C(Nc1ccccc1)Nc1ccc2c[nH]nc2c1`: the Potency result was “inactive”.

In the case of `CCN(CC)c1ccc2cc(C(N)=O)c(=O)oc2c1`, the Potency entry was “inactive”.

Regarding `Oc1c(N=NC(S)=Nc2ccccc2F)c2ccccc2n1Cc1ccc(Cl)cc1`, the Potency result was “inactive”.

On to `CC1=C(C(=O)N2CCCCCC2)CC(CC(=O)NCCCCc2ccccc2)C(=O)N1CCC1=CCCCC1` (stereo not given), for which the Potency was 17.8 µM (active).

Take `O=C(Cn1ccc([N+](=O)[O-])n1)NCc1ccccc1`: the Potency entry was “inactive”.

`CN(C1CCCCC1)S(=O)(=O)c1ccc(SCC(=O)C(C)(C)C)nc1`: the Potency entry was “inactive”.

Consider `CC[C@@H]1Cc2cc(O)ccc2C2=C1c1ccc(O)cc1C[C@H]2CC`, for which the Potency is 39.8 µM (active) and 22.4 µM (active).

As to `O=S(=O)(c1ccc(S)nc1)N1CCCCCC1`, the Potency entry is “inactive”.

With `CC(=O)N1c2ccc(S(=O)(=O)NCCC(=O)Nc3ccc(Cl)cc3)cc2CC1C` (stereo not given), the Potency result was “inactive”.

Take `Cc1cc(C)nc(OC(C(=O)O)C(OCCc2ccccc2)(c2ccc(F)cc2)c2ccc(F)cc2)n1` (stereo not given): the Potency entry is “inactive”.

On to `Cc1cc(Nc2ccc(F)cc2)n2c(nc3ccccc32)c1C#N`, for which the Potency entry is “inactive”.

In the case of `Cc1ccc(-c2nnc(NC3CCCCC3)c3ccccc23)cc1S(=O)(=O)N1CCN(C)CC1`, the Potency was 11.2 µM (active).

Regarding `CSc1nsc(SCC(=O)Nc2ccccc2C(N)=O)n1`, the Potency result is “inactive”.

As to `CNC(=O)c1ccc(-c2sc3nc(N4CCOCC4)c4c(c3c2N)CCCC4)o1`, the Potency entry was “inactive”.

Regarding `CC1(C(=O)OCC(=O)Nc2cc(S(=O)(=O)N3CCOCC3)ccc2Cl)CC1(Cl)Cl` (stereo not given), the Potency entry is “inactive”.

As for `CN(C)S(=O)(=O)c1ccc(Cl)c(C(=O)Nc2cccc([N+](=O)[O-])c2)c1`, the Potency result was “inactive”.

For the compound `CCOCCC(=O)Nc1nnc(CCc2ccccc2)s1`, the Potency result was “inactive”.

As to `N#Cc1sc2nc(C3CC3)cc(-c3ccc(Cl)cc3)c2c1N`, the Potency result is “inactive”.

`CCN(CC)CCNC(=O)c1ccc(NC(=O)c2cn(-c3ccccc3)nc2-c2cccs2)cc1`: the Potency is 39.8 µM (active).

`COc1ccc(C2CC(c3cccs3)=NN2c2ccc(F)cc2)cc1OC` (stereo not given): the Potency entry was “inactive”.

For the compound `COc1cc2c(cc1N/C=C(\C#N)c1nc(-c3ccccc3)cs1)oc1ccccc12`, the Potency entry is “inactive”.

With `CC(C)OC(=O)c1ccc(NCc2cc(O)ccc2O)cc1`, the Potency is 29.9 µM (active).

In the case of `COc1ccc(Cc2nnc(NC(=O)C3CC(=O)N(c4ccc(OC)cc4)C3)s2)cc1` (stereo not given), the Potency entry was “inactive”.

With `CCCCCC(=O)N1C[C@@H](n2cc(COC(=O)c3ccccc3)nn2)[C@H](O)C[C@@H]1c1ccc(Cl)cc1`, the Potency is 31.6 µM (active).

For the compound `NC1=NC(=O)C(Cc2ccc(Br)cc2)S1` (stereo not given), the Potency entry was “inactive”.

As for `Nc1c(C(=O)Nc2cccc(Cl)c2Cl)sc2nc(-c3cccnc3)ccc12`, the Potency entry is “inactive”.

For the compound `O=S(=O)(c1ccccc1)N(CC(F)(F)F)c1ccc(C(O)(C(F)(F)F)C(F)(F)F)cc1`, the Potency was 22.4 µM (active).

On to `NC(Cc1ccc([N+](=O)[O-])cc1)=NOC(=O)c1cccc(Br)c1`, for which the Potency result was “inactive”.

For the compound `COc1cc(/C=N/NC(=O)CCC(=O)Nc2ccc(F)cc2)ccc1O`, the Potency result is “inactive”.

Consider `COc1ccc2cc(CNCCOCCOCCNCc3ccc4cc(OC)ccc4c3)ccc2c1`, for which the Potency was 29.9 µM (active).

As to `O=C(C1=C[C@@H](C2CCCCC2)C[C@@H](OCc2ccc(CO)cc2)O1)N1CCN(Cc2ccccc2)CC1`, the Potency is 39.8 µM (active).

Turning to `Oc1nc(-c2ccccc2)nc2sc(-c3ccccc3)cc12`, the Potency entry is “inactive”.

On to `Cc1ccc(C(=O)CSc2nnc(C3CC3)n2C2CC2)s1`, for which the Potency entry was “inactive”.

`Nc1ccc(OC(=O)Nc2ccc(O)cc2)cc1`: the Potency result was “inactive”.

`NC(=O)C1=CC2C3C=CC2(O)C(=O)OC3O1` (stereo not given): the Potency was 16.8 µM (active).

For `Nc1ccc2c(c1)Oc1ccccc1C=C2`, the Potency entry is “inactive”.

Take `CCOc1ccc(C(=O)C2CCN(C(=O)c3ccc([N+](=O)[O-])cc3)CC2)cc1`: the Potency entry is “inactive”.

Turning to `CC(C)(C)C(=O)Oc1ccc2cc(-c3ccc4ccccc4n3)c(=O)oc2c1`, the Potency result was “inactive”.

Turning to `CN(C(=O)COC(=O)/C=C/c1ccc2ccccc2n1)C1CCS(=O)(=O)C1` (stereo not given), the Potency result is “inactive”.

As for `Clc1ccc(-c2nc3cnccn3c2NC2CCCC2)cc1`, the Potency entry is “inactive”.

With `COc1ccc2nc(NCCCNC(=O)c3cc(OC)c(OC)c(OC)c3)c(C#N)cc2c1`, the Potency entry was “inactive”.

In the case of `C/C(=N\Nc1nc2ccccc2[nH]1)c1cc2ccccc2o1`, the Potency entry was “inactive”.

As for `COc1ccc(NC(=O)CSc2nnc3n2CCCCC3)cc1S(=O)(=O)N1CCOCC1`, the Potency entry is “inactive”.

As to `CN(C(=O)COC(=O)c1nnc(O)c2ccccc12)c1ccccc1`, the Potency entry is “inactive”.

`CN(C)CCCN1C(=O)c2cccc3c(Br)ccc(c23)C1=O`: the Potency result was “inactive”.

Take `Cc1cccn2c(=O)c3cc(C(=O)NCc4ccccc4)c(=N)n(CCOCCO)c3nc12`: the Potency result is “inactive”.

With `O=C(CN1C(=O)NC2(CCOc3ccccc32)C1=O)Nc1ccc(F)c(F)c1F` (stereo not given), the Potency entry was “inactive”.

Regarding `CCc1ccc(N(C(=O)c2ccco2)C(C(=O)NC2CCCC2)c2ccncc2)cc1` (stereo not given), the Potency entry was “inactive”.

As for `O=C1CC(c2cccc(Br)c2)C2=C(COC2=O)N1` (stereo not given), the Potency entry is “inactive”.

As to `Cc1ccc(-c2nc3cc(Br)cnc3nc2-c2ccc(C)cc2)cc1`, the Potency entry is “inactive”.

As for `CC(=O)c1c(C)oc2ccc(N(C(C)=O)S(=O)(=O)c3ccc(Cl)c([N+](=O)[O-])c3)cc12`, the Potency was 31.6 µM (active).

For the compound `CC(=O)C1=NN(c2ccccc2)C(c2ccc3c(c2)OCO3)N1c1ccccc1` (stereo not given), the Potency entry is “inactive”.

For the compound `COC(=O)C1=CN(CCCN2CCCC2=O)C=C(C(=O)OC)C1c1ccccc1C(F)(F)F`, the Potency result is “inactive”.

In the case of `Cc1cccc(N2C(=O)/C(=C\Nc3cc(O)ccc3C)c3ccccc3C2=O)n1`, the Potency result is “inactive”.

With `O=C(O)c1ccc(Nc2c3ccccc3nc3ccccc23)cc1`, the Potency result was “inactive”.

For the compound `CN(C)S(=O)(=O)c1ccc2oc(SCC(=O)c3c(N)n(C4CC4)c(=O)[nH]c3=O)nc2c1`, the Potency result is “inactive”.

Take `COc1ccc2cc(-c3nc(Cl)c4c5c(sc4n3)CCCC5)c(=O)oc2c1`: the Potency result is “inactive”.

`Cc1cc(C)cc(NC(=O)Nc2ccccc2N2CCCCC2)c1`: the Potency entry is “inactive”.

As for `CCN(CC(=O)Nc1ccccc1OC)C(=O)c1ccccc1Sc1ccccc1C#N`, the Potency result was “inactive”.

For `CC(O)CNc1nc(NCc2ccccc2)c2cnn(C)c2n1` (stereo not given), the Potency entry is “inactive”.

For `O=C(Nc1cc[n+](-c2nc3ccccc3nc2[N-]S(=O)(=O)c2ccccc2)cc1)c1cccs1`, the Potency result was “inactive”.

With `Oc1nccc(SCc2ccc(Cl)cc2Cl)n1`, the Potency result was “inactive”.

On to `CCn1nc(C)c(/C=N/NC(=O)c2nc3nc(C)cc(C)n3n2)c1C`, for which the Potency entry is “inactive”.

With `CCN(CC)CC(C)CNC(=O)c1cc(-c2ccc(Br)s2)nc2ccccc12` (stereo not given), the Potency is 14.1 µM (active).

As for `CCOC(=O)c1sc2nc(C3CC3)cc(-c3ccc(F)cc3)c2c1N`, the Potency entry is “inactive”.

With `COc1ccc(C2=NN(C(=O)c3ccccc3)C(c3ccc(OC)c(OC)c3)C2)c(O)c1` (stereo not given), the Potency entry was “inactive”.

For `CC(C)(C)OC(=O)[C@H](Cc1ccccc1)NC(=O)c1[nH]cnc1C(=O)Nc1ccc(Cl)cc1`, the Potency is 39.8 µM (active).

As to `CN(C)CCN/C=C1/C(=O)N(Cc2ccccc2)C(=O)c2ccccc21`, the Potency entry was “inactive”.

Regarding `Cc1cc(C)c2nc(NCCCNC(S)=NCCCN(C)C)c(C#N)cc2c1`, the Potency entry is “inactive”.

In the case of `COc1cccc(-c2nn(-c3ccccc3)cc2CN(C)Cc2c(C)nc3ccccn23)c1`, the Potency was 39.8 µM (active).

For `CC1(C(=O)Nc2cccc3cccnc23)CCN1Cc1ccc(-c2ccccc2)o1` (stereo not given), the Potency is 6.31 µM (active).

On to `Cc1ccc(/C=N/Nc2ccc3ccccc3n2)o1`, for which the Potency entry is “inactive”.

Consider `Cc1ccc(-n2ncc3c(NCCCN(C)C)ncnc32)cc1Cl`, for which the Potency was 39.8 µM (active).

`CN(Cc1ccccc1)c1ccc(C(CC(N)=O)NC(=O)Cc2ccc(Br)cc2)cc1[N+](=O)[O-]` (stereo not given): the Potency is 35.5 µM (active).

Take `CCCc1nc2ccc(C)cn2c1Cc1ccccc1`: the Potency is 22.4 µM (active).

Take `CCOC(=O)c1c(NC(C)=O)sc2c1CCC(C=O)=C2Sc1ccccc1`: the Potency is 39.8 µM (active).

`CCOC(=O)c1cc2c(=O)n3ccccc3nc2n(CCCOC)/c1=N\C(C)=O`: the Potency entry was “inactive”.

Take `COC(=O)CS(=O)(=O)c1nnc([C@H](Cc2ccccc2)NC(=O)OC(C)(C)C)o1`: the Potency was 39.8 µM (active).

On to `CC(C)CC1c2[nH]c3ccccc3c2CCN1C(=O)CCC(=O)N(C)C` (stereo not given), for which the Potency entry was “inactive”.

For `CC(C)(C)c1ccc(CN2N=Nc3ccccc3S2(=O)=O)cc1`, the Potency was 39.8 µM (active).

Turning to `COc1ccc(C[C@H]2CN3C(=NC[C@@H]3C(C)C)N2CCNC(=O)c2ccc(C)c(Br)c2)cc1`, the Potency is 20 µM (active).

Regarding `CC(C)CCNC(=O)c1cc2c(=O)n3ccccc3nc2s1`, the Potency result was “inactive”.

As for `COC(=O)C(C)N=C(S)N1CCN(c2c(F)cc3c(=O)c(C(=O)O)cn(C4CC4)c3c2OC)CC1C` (stereo not given), the Potency result is “inactive”.

Turning to `COc1ccc(OCCCC(=O)ON=C(N)c2ccccc2C)cc1`, the Potency entry is “inactive”.

Take `O=c1oc2ccc3ccccc3c2cc1-c1nnc(-c2cccs2)o1`: the Potency entry was “inactive”.

Turning to `O=C(N/N=C/c1cc(Br)c(O)c(Br)c1)c1cc2c(ccc3ccccc32)o1`, the Potency result was “inactive”.

Take `COc1cc(C2CC(c3cccs3)=NN2C(=O)CCl)ccc1OC(F)F` (stereo not given): the Potency was 39.8 µM (active).

As for `COc1ccc(-c2nc(C#N)c(N3CCCCC3)o2)cc1`, the Potency entry is “inactive”.
